Measurements: ChEMBL document CHEMBL3433997, “St. Jude Leishmania screening dataset” (2016)

These molecules were tested against Hexose transporter 1 (Plasmodium falciparum) (UniProt O97467) (assay: ST_JUDE_LEISH: Cytotoxicity at 2uM final concentration against transgenic Leishmania Mexicana promastigotes LmPfHT that are glucose transport deficient and complemented with the Plasmodium falciparum hexose transporter. Activity is measured by DNA content using SYBR green in vitro).
Type: functional
CN(C)CCOc1cccc(-c2cnc(N)c(-c3nc4cc(S(C)(=O)=O)ccc4[nH]3)c2)c1 gave an inhibition of 2.26%.
For c1ccc(COc2ccc(Nc3ncnc4cnc(-c5ccc(CN6CCCCC6)o5)cc34)cc2)cc1, the inhibition was 1.73%.
For COc1ccc(NS(=O)(=O)c2ccc(C(=O)Nc3ccc(C(F)(F)F)cc3)cc2)cc1N1CCN(CC2CC2)CC1, the inhibition was 0.6%.
Molecule COc1ccccc1NC(=O)OC(COc1ccc(N)cc1)CN1CC=C(c2ccccc2)CC1 (centres undefined) has an inhibition of 0.25%.
With O=C(Nc1cc(C(F)(F)F)cc(C(F)(F)F)c1)N1CCC(CCN2CCC(c3c[nH]c4ccccc34)CC2)CC1 the inhibition was 4.12%.
In the case of Cc1ccc(C(CC(=O)Nc2nccs2)c2ccc(OC(C)C)cc2)cc1 (centres undefined), the inhibition is reported as 0.63%.
Molecule O=C1CCCN1CCCNCc1cccc(-c2cccc(-c3nc4cc(C(F)(F)F)ccc4[nH]3)c2)c1 has an inhibition of 3.94%.
With CC(C)NCc1ccc(-c2ccc(NC(=O)c3cccc(C#N)c3)cc2)cc1 the inhibition was 1.38%.
For NC1CCN(CCNCc2cccc(-c3ccc(-c4nc5cc(C(F)(F)F)ccc5[nH]4)cc3)c2)C1 (centres undefined), the inhibition was 1.4%.
CN1CCN(c2cc3c(cc2Cl)CCN3C(=O)Cc2ccc(NC(=O)Nc3cccc4ccccc34)cc2)CC1 was tested, and the inhibition was 1.55%.
Work on CCCCCN1CCCC1CNS(=O)(=O)c1cccc(C(=O)Nc2cccc(C#N)c2)c1 (centres undefined) yielded an inhibition of 4.82%.
Molecule c1cc(CNCCc2ccncc2)cc(-c2ccc(-c3nc4ccccc4[nH]3)cc2)c1 has an inhibition of 2.38%.
In the case of CCOc1cc(C)ccc1C1CCN(CCCCNC(=O)c2cccc(-c3ccc(C(F)(F)F)cc3)c2)CC1, the inhibition is reported as 2.27%.
Cc1cc(F)ccc1Oc1nc(Nc2ccc(N3CCOCC3)c(F)c2)nc2c1S(=O)(=O)CCC2 showed an inhibition of 7.33%.
